Sampled rows, rich in hits. Any-hit rate of the full collection: about 3%.
ROMK mod: ROMK potassium channel modulators, primary screen, cell-based, thallium flux, MLSMR library | AID 1918, 2009 | Tet-inducible ROMK, thallium flux fluorescence; actives lie on both sides | B-score at 10 µM | 2% of 130,000 active | ATP-sensitive inward rectifier potassium channel 1 (Homo sapiens), P48048;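 active = signal ratio slope over the read window, or its plate-corrected B-score, at least 3 SD from the plate mean, either direction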;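 also: B-score of the F/F0 ratio slope over 7 to 12 s after thallium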
Target sequence (P48048 whole entry, looked up): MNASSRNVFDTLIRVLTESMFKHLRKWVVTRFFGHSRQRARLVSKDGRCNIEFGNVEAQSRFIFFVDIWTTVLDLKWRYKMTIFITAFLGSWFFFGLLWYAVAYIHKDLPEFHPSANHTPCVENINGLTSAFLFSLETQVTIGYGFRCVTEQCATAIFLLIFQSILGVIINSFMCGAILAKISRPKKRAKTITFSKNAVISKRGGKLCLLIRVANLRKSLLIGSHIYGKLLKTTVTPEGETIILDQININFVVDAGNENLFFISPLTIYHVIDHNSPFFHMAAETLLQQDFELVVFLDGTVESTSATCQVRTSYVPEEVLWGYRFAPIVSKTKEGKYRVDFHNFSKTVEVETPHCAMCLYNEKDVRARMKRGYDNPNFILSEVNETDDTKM
Insulin prom inh: inhibitors of insulin promoter-driven GFP, primary screen, imaging, TRM-6 cells (human fetal islet line), eGFP reporter, cell count; reporter expression induced with tamoxifen; inhibition, % at 2 µM; 0.9% of 130,000 active; AID 1273, 2008;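 active = inhibition above the mean plus 3 SD, with well images judged a real hit on visual review, cut at about 60% in these data, passing the limit was not always enough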
Measles CPE: compounds protecting cells from measles virus cytopathic effect, primary screen, measles RdRp inhibitor project, single point, MLSMR library, absorbance | protection (pct of control), % at 4 µM | 1.5% of 140,000 active | Measles virus-infected cells, CPE protection; in the data active = protection mostly above about 24%, no sharp cut-off; inactive = mostly below about 26%
sdo1 growth: growth rescue of sdo1-depleted yeast, primary screen, S. cerevisiae, bone marrow failure model; S. cerevisiae sdo1-depleted JHY4D growth rescue, OD600 30 h; active compounds read high; pdr5 snq2 efflux-pump mutant strain; z-score at 10 µM; 0.21% of 140,000 active;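 active = z-score above 3 at both the 24 hr and the 30 hr optical density reads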;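 also: z-score against mean and SD of all compound wells on the same plate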
sdo1 rescue conf: SDO1-depleted yeast growth rescue, concentration-response, diseases of bone marrow failure, JHY4D, OD600. S. cerevisiae JHY4D (SDO1-depleted) growth rescue, 30 h; active compounds read high; efflux-deficient strain, SNQ2 and PDR5 mutated. 44% of 440 active. shares compounds with sdo1 growth. OD recovery (test concentration not listed);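 active = yeast growth recovered at 30 hours, either rising with dose fitted slope above 0.001 or with average optical density gain above 0.07, some results past the limit were not filed as active; inactive = growth falling with dose or no effect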;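 also: gain in OD600 from 0 h to 30 h averaged across all seven doses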
* marks the source's active call; other numbers are inactive results; x = no result given.

SMILES | ROMK mod | Insulin prom inh | Measles CPE | sdo1 growth | sdo1 rescue conf
O=C(CSc1nc2ccccc2s1)NCc1ccc2c(c1)OCO2 | x | -30 | 16 | -0.21 | x
COc1ccnc(Oc2ccc(F)cc2)c1C(=O)N/C=N/OCc1ccccc1 | 0.58 | -19 | x | x | x
Cc1ccc(Cn2c(Sc3nccc(C)n3)nc3c2c(=O)[nH]c(=O)n3C)cc1 | x | x | 27 | 1.6 | 0.094*
O=C(CN1C2=NCCCN2c2ccccc21)c1ccc([N+](=O)[O-])cc1 | -0.029 | x | x | x | x
O=C(CC(c1ccccc1)c1cc(Br)ccc1O)N1CCCC1 (configuration not stated) | 0.12 | 0 | x | x | x
O=C(c1ccc2nc[nH]c2c1)N1CCc2ccccc2C1 | 0.076 | x | x | x | x
Cc1c(NC(=O)c2cnn3cccnc23)c(=O)n(-c2ccccc2)n1C | x | 75* | 6 | 1.1 | x
COC(=O)c1nn(-c2ccccc2)c(=O)cc1Oc1ccc(Cl)cc1 | x | -7 | 16 | -0.53 | x
CSCCC(NS(=O)(=O)c1ccc(Cl)cc1)C(=O)OCC(=O)c1c(C)[nH]c2ccccc12 (configuration not stated) | 0.86 | -77 | 12 | 6.2* | 0.053
O=C(Cn1nc2n(c1=O)-c1ccccc1SC2)N/N=C/c1ccncc1 | -0.46 | x | x | x | x
O=C(N=NC(=O)c1ccco1)c1ccc2c(O)n(N3C(=O)c4ccccc4C3=O)c(O)c2c1 | 0.48 | 6 | 10 | 3.5* | 0.075*
CCOC(=O)N1CCN(S(=O)(=O)c2ccc(C)c(C)c2)CC1 | -0.024 | 24 | 22 | 1.2 | x
CCN(CC)c1nc2cc(OC)ccc2cc1C#N | x | 1 | 8 | -0.74 | x
Cc1cccc(NC(=O)C2(c3ccc([N+](=O)[O-])cc3)CCCC2)c1 | -0.88 | -25 | 1 | 6.5* | 0.051
S=C(NC1CCCCC1)N(CCc1ccccc1)CCc1ccccc1 | x | x | 8 | -0.67 | x
Cc1ccc(NC(=S)N(CCN2CCCCC2)Cc2ccco2)cc1 | -1.2 | 7 | 29 | 0.25 | x
C/C(=N\Nc1ccc([N+](=O)[O-])cc1[N+](=O)[O-])C(C)(C)C(C(=O)O)C(=O)O | x | x | 10 | 1 | x
CCOCCCNc1nc(C)nc2c1nnn2Cc1c(F)cccc1Cl | 0.44 | 47 | x | x | x
Cc1nc2nc(C)c(CCC(=O)NC(C)c3ccc4c(c3)OCCO4)c(C)n2n1 (configuration not stated) | x | 26 | 7 | 2 | 0.038
CCN1C(=O)C(O)(CC(=O)c2ccc(-n3cccc3)cc2)c2ccccc21 (configuration not stated) | x | x | 24 | 3* | 0.1*
COC(C(=O)Nc1ccc(S(=O)(=O)Nc2cccc3ccccc23)cc1)c1ccccc1 (configuration not stated) | x | x | 8 | 8.8* | 0.065
Cc1nnc(NC(=O)CSc2ncnc3scc(-c4ccccc4)c23)s1 | x | -4 | 6 | 2.3 | 0.087*
CCN(CC)S(=O)(=O)c1ccc(-c2nnc(SCC(=O)Nc3nc(C)cs3)o2)cc1 | x | 0 | 13 | 2.2 | 0.054
CSc1nsc(SC)c1C(=O)N1CCN(S(=O)(=O)c2ccc(C)cc2)C1C (configuration not stated) | x | -125 | 9 | 3.9* | 0.053
Cc1cc(C)nc(Nc2ncc(O)n2-c2ccc(C)c(C)c2)n1 | 1.2 | -22 | 5 | 5.9* | 0.077*
SMILES | ROMK mod | Insulin prom inh | Measles CPE | sdo1 growth | sdo1 rescue conf
CC(C)CNC(=O)NC1C(NC(=O)NCC(C)C)N(C)C(=O)N1C (configuration not stated) | x | 55 | 2 | 4.4* | 0.073*
COC(=O)c1ccccc1NC(=S)N(Cc1ccc2c(c1)OCO2)Cc1cc2cccc(C)c2[nH]c1=O | x | x | 13 | -0.41 | x
O=C(Cc1coc2ccc3ccccc3c12)Nc1nnc(C2CC2)s1 | x | 23 | 56* | -0.71 | x
CCSc1ncc(Cl)c(C(=O)Nc2sc3c(c2C(=O)NCc2cccnc2)CCCC3)n1 | -1.4 | x | 6 | 1.2 | 0.072*
Nc1cc(-c2ccc(Br)cc2)[nH]n1 | 0.0069 | 0 | 5 | 5.4* | 0.096*
COc1cc(C(=O)N2CCC(C(=O)Nc3cccc(C(C)=O)c3)CC2)cc(OC)c1OC | 0.59 | 23 | 4 | 2.8 | 0.059
COc1ccc(-n2c(C)c(C(C)=O)c(C(C)=O)c2C)cc1OC | 0.23 | 71* | 13 | 1.3 | x
CN(Cc1ccccc1)C(=O)COc1ccc(Br)cc1Cl | -0.37 | x | x | x | x
Cn1cccc1/C=N/N1CCN(c2ccccc2)CC1 | -0.34 | x | x | x | x
NC1=NC(c2cccc(O)c2)n2c(nc3ccccc32)N1 (configuration not stated) | 0.62 | -29 | 4 | 0.65 | x
C=CCNC(=S)NNC(=O)c1ccc(OCC(C)C)cc1 | x | 29 | 18 | 6.2* | 0.094*
Cc1cc(C)c(-c2csc(NC(=O)COC(=O)c3ccc4c(c3)OCO4)n2)c(C)c1 | 0.46 | 27 | 4 | 0.97 | 0.054
CN(C)C(CNC(=O)c1cc(S(=O)(=O)N(C)c2ccccc2)ccc1Cl)c1cccs1 (configuration not stated) | x | -93 | x | x | x
O=C(C1COc2ccccc2O1)N1CCN(c2ccccc2F)CC1 (configuration not stated) | -1.7 | 57 | 2 | 3.1* | 0.11*
COC(=O)CC1C(=O)NCCN1C(=O)CSc1nc2ccccc2s1 (configuration not stated) | 0.4 | x | x | x | x
Cc1cnc(C(=O)NCCc2ccc(S(=O)(=O)NC(=O)NC3CCCCC3)cc2)cn1 | x | -10 | 84* | 0.29 | x
CCOc1ccc(C(=O)NC(=S)NCc2cccnc2)cc1 | 0.57 | -15 | 4 | 2.5 | 0.11*
COc1cc(OC)c(C2=Nc3ccc(Br)cc3C(c3ccccc3)N2CC(=O)NN)cc1OC (configuration not stated) | x | -14 | x | x | x
COc1ccc(-c2noc(CCC(=O)N(C)c3cccc(C)c3)n2)cc1 | 0.44 | -10 | 9 | 4.3* | 0.045
N#Cc1cc2c(nc1SCC(=O)Nc1sc3c(c1C#N)CCC3)CCC2 | x | 21 | 4 | 1.1 | 0.024
Cc1ccc2nc(-c3ccc(N4C(=N)SC5CS(=O)(=O)CC54)cc3)sc2c1 (configuration not stated) | x | x | 41 | 0.77 | x
COC(=O)[C@@H]1CC[C@H](C)[C@@H](c2ccc(C)cc2)N1C(=O)c1ccc(/C=N/O[C@@H](C)c2cn([C@H](CO)Cc3ccccc3)nn2)cc1 | -0.28 | 5 | 3 | -0.02 | x
Cc1cc(C)n(-c2cc(N3CCN(C(=O)c4ccc(C(C)(C)C)cc4)CC3)ccc2[N+](=O)[O-])n1 | x | 0 | 9 | -0.31 | x
CCOC(=O)c1c(NC(=O)CSc2nncs2)sc(C)c1C | x | 3 | 9 | 0.62 | 0.083
O=C(COc1ccccc1C(=O)N/N=C\c1ccc(O)c(O)c1)N/N=C/c1ccc(O)c(O)c1 | 0.92 | x | 6 | 2.3 | 0.046
SMILES | ROMK mod | Insulin prom inh | Measles CPE | sdo1 growth | sdo1 rescue conf
Cc1noc(C)c1COc1cccc(C(=O)Nc2ccccc2N2CCOCC2)c1 | -0.77 | 13 | 8 | 0.19 | x
O=C(O)c1ccc(Cl)c(S(=O)(=O)NCC2CCCO2)c1 (configuration not stated) | -0.31 | 19 | 6 | 1.7 | x
Nc1ccc2nc[nH]c2c1 | 0.22 | -27 | x | x | x
COc1cc(/C=N/NC(=O)c2nc3ccccn3c2C)cc(OC)c1O | -0.06 | -47 | x | x | x
CC(C)Cn1c(-c2ccc(Br)cc2)c[nH]c1=S | -1.5 | -25 | x | x | x
CSc1cc(C)n(-c2ccc(Cl)cc2)c(=S)c1C(C)=O | -1.2 | -21 | 2 | 11* | 0.05
COCCCn1c(SCC(=O)N2CC(=O)Nc3ccccc32)nnc1-c1ccoc1C | x | 3 | 13 | 11* | 0.084*
